# Measured values from PubChem BioAssay AID2717 (Broad Institute, 2010).
# Out of some 300,000 compounds screened, about 3,200 (1.1%) were called active. Cut-off read from the data, not from the text of the source: active = inhibition above about 75%; inconclusive = no clear call, values can overlap the other calls; inactive = below that; tested in HMLE shEcad cells. The full list was thinned out, with actives kept by preference.
# Experiment: growth suppression of cancer stem-like cells – cell-based, luminescence, primary screen (AID 2717)
# Conditions: cancer stem cell-like cells viability, at 7.5 µM, stronger effect = higher value
row,SMILES,inhibition
1,CCc1cc2c(N3CCN(c4nnc(CC)s4)CC3)ncnc2s1,1.61% (inactive)
2,COc1ccc(S(=O)(=O)N2CCN(c3cnccn3)CC2)cc1,7% (inactive)
3,c1ccc(-c2ccccc2OCCN2CCCCC2)cc1,0.336% (inactive)
4,COc1ccc(-c2csc3nc(-c4ccccc4F)oc(=O)c23)cc1OC,98.7% (active)
5,O=C(COC(=O)CSc1ccccc1)Nc1ccc(F)cc1F,-0.0328% (inactive)
6,O=C(COc1cccnc1[N+](=O)[O-])Nc1ccc(Cl)cc1F,-1.01% (inactive)
7,COCCN(CCOC)S(=O)(=O)NC[C@H]1O[C@@H](n2cnc3c(N)ncnc32)[C@H](O)[C@@H]1O,2.3% (inactive)
8,C=CCC[C@H](Cc1ccc(F)cc1)C(=O)OC[C@@H](Cc1c[nH]c2ccccc12)NC(=O)[C@H](CC=C)CC(=O)N[C@H](CO)Cc1ccccc1,24.2% (inactive)
9,CN(C(=O)c1cccc(NC(=O)Cc2ccc([N+](=O)[O-])cc2)c1)C1CCC1,1.28% (inactive)
10,O=C(CSc1ncn[nH]1)N/N=C/c1ccc(F)cc1,8.65% (inactive)
11,CCc1nc2sc(C(=O)O)c(N)c2c2c1CCCC2,5.22% (inactive)
12,C[C@H](CO)N1C[C@H](C)[C@H](CN(C)C(=O)Nc2ccc(C(F)(F)F)cc2)Oc2c(NC(=O)c3ccncc3)cccc2C1=O,6.77% (inactive)
13,Cc1cccc(-c2nc(Nc3ccc(O)cc3)c3ccccc3n2)c1,94% (active)
14,CCOC(=O)c1c(-c2ccccc2)oc2cc(Br)c(O)cc12,47.8% (inactive)
15,O=C(COc1ccc([N+](=O)[O-])cc1Cl)Nc1ccc2[nH]c(=O)[nH]c2c1,-8.82% (inactive)
16,COc1cccc(/C=C/c2ccc3ccccc3n2)c1OC(C)=O,104% (active)
17,CCN(CC)CC(=O)c1c[nH]c2ccc(OC)cc12,3.22% (inactive)
18,Cc1cccc(-n2ncc(C#N)c2-n2cccc2)c1,-10.4% (inactive)
19,Cc1csc(=O)n1CC(=O)Nc1ccc(S(C)(=O)=O)cc1,-16.8% (inactive)
20,CC(=O)c1ccc(NC(=O)CSc2nc3ccccc3c(=O)n2CCCN2CCOCC2)cc1,-2.25% (inactive)
21,Cc1ccc(CSc2nc(-c3ccccc3)c(C#N)c(=O)[nH]2)cc1,27.6% (inactive)
22,CCOc1ccc2nc(NC(=O)c3cc([N+](=O)[O-])ccc3N3CCOCC3)sc2c1,36.3% (inactive)
23,Cc1ccc(S(=O)(=O)N2CCN(C(=O)CN3C(=O)NC(C)(c4ccc(Cl)cc4)C3=O)CC2)c(C)c1 (stereo not given),3.13% (inactive)

row,SMILES,inhibition
1,CCOC(=O)[C@H]1[C@H]2COc3ccc(OC)cc3[C@@H]2N2C(=O)c3ccc(F)cc3NC(=O)[C@@]12C,9.18% (inactive)
2,Cc1ccc(OCCC(=O)Nc2ccc(S(=O)(=O)Nc3nccs3)cc2)cc1,-5.72% (inactive)
3,O=C(COc1ccc(F)cc1Br)NCC1COc2ccccc2O1 (stereo not given),6.88% (inactive)
4,CCC(CC)C(=O)N1CCN(c2cccc(C)c2C)CC1,-11.5% (inactive)
5,CC(=O)Nc1ccc(Nc2c3ccccc3nc3ccccc23)cc1,85.3% (active)
6,O=C(CN1C(=O)c2ccc([N+](=O)[O-])cc2C1=O)Nc1nnc(C2CC2)s1,-20.4% (inactive)
7,Cc1ccnc(SCC(=O)Nc2cccc(S(=O)(=O)N3CCOCC3)c2)n1,-13% (inactive)
8,O=C(OCC(=O)N1CCCCCC1)c1ccc(Cl)nc1,15.6% (inactive)
9,Oc1ccccc1N1CCN(c2ncnc3sc(-c4ccccc4)cc23)CC1,80.7% (active)
10,COc1cccc(/C=N/NC(=O)c2[nH]nc3c2CCc2ccccc2-3)c1O,111% (active)
11,O=C(COc1ccc(Br)cc1F)NCC1(N2CCCCC2)CCCCC1,1.3% (inactive)
12,O=C(NC1C2CC3CC(C2)CC1C3)c1ccc(N2CCNCC2)c([N+](=O)[O-])c1 (stereo not given),52.3% (inactive)
13,Cc1ccc(-c2csc(-c3cc(C)on3)n2)cc1,-0.292% (inactive)
14,CCCCC(=O)Nc1nc(C)c(-c2csc(Nc3ccc(Cl)cc3)n2)s1,63.1% (inactive)
15,CC(=O)Nc1ccc(N2C(=O)C3C4C=CC(CC4)C3C2=O)cc1 (stereo not given),5.09% (inactive)
16,S=c1[nH]nc(-c2cccnc2)n1/N=C/C(Cl)=C\c1ccccc1,8.61% (inactive)
17,O=C(/C=C/c1ccc(Cl)c([N+](=O)[O-])c1)c1ccc(O)cc1,80.8% (active)
18,COc1ccccc1CNC(=O)c1ccc(Cl)c(S(=O)(=O)N2CCCC2)c1,-0.0556% (inactive)
19,Oc1ccccc1N1CCN(C(=S)NCc2ccccc2)CC1,12% (inactive)
20,Cc1ccc2c(N)c(C(=O)c3ccccc3)sc2n1,45.8% (inactive)
21,Cc1ccc(CC(=O)Nc2ccc(OC(F)F)c(Cl)c2)cc1C,33.3% (inactive)
22,Cc1cccc(OCC(=O)OCC(=O)Nc2ccc(Cl)cn2)c1,0.766% (inactive)
23,O=S(=O)(Nc1ccc(O)c2ccccc12)c1ccc(OC(F)(F)F)cc1,106% (active)

row,SMILES,inhibition
1,CCC(CO)Oc1cc(NC(=O)c2cccc(F)c2)c2ncn(C(C)C)c2c1 (stereo not given),-13.2% (inactive)
2,CCCCCCCCCCOC(=O)Cn1c(COc2ccc(C)cc2)[n+](C)c2ccccc21,124% (active)
3,CC(C)N(C(=O)c1ccc(-c2ccccc2F)cc1)C(C)C,-3.5% (inactive)
4,COc1ccc(NC(=O)Nc2ccc3c(c2)C(=O)N([C@H](C)CO)C[C@H](C)[C@@H](CN(C)C(=O)Nc2ccc4c(c2)OCO4)O3)cc1,-11% (inactive)
5,Cc1ccc(-c2nc(C#N)c(NCCCn3ccnc3)o2)cc1,-10.2% (inactive)
6,O=Cc1cn(Cc2ccccc2)nc1-c1cccnc1,-1.18% (inactive)
7,CCN(CC(=O)Nc1c(F)cccc1F)C(=O)c1ccc(-c2ccc(C(C)=O)cc2)o1,-4.76% (inactive)
8,O=C(/C=C/c1ccccc1[N+](=O)[O-])OCC(=O)N1CCCC1,-16.9% (inactive)
9,Cc1ccc(-n2[nH]c(C)c(/C=N/NC(=O)c3cccc([N+](=O)[O-])c3)c2=O)cc1C,104% (active)
10,COc1ccc2sc(-c3ccc(N(C)C)cc3)c(-c3ccc4cc[nH]c4c3)c2c1,83.3% (active)
11,COCCNc1cc(-c2ccccc2)nc2cc(-c3cccc(F)c3)nn12,85.5% (active)
12,COc1ccccc1-c1sc2ccccc2c1C#CC1(O)CCCCC1,105% (active)
13,COc1ccc(CNC(=O)COC(=O)c2sccc2C)cc1OC,0.384% (inactive)
14,O=C(CSc1ccc(-c2ccc(Br)cc2)nn1)NCC1CCCO1 (stereo not given),1.96% (inactive)
15,CCN1/C(=C\c2ccc3ccccc3[n+]2CC)Sc2cc(C)ccc21,89.1% (active)
16,CSc1ncccc1C(=O)Nc1cccc(S(=O)(=O)N2CCOCC2)c1,-12.8% (inactive)
17,COc1cccc(CNC(=O)CCCC(=O)Nc2cccc([N+](=O)[O-])c2)c1,-9.18% (inactive)
18,O=C(OCC(=O)N1CCCCC1)c1ccc(OC(F)(F)F)cc1,-0.262% (inactive)
19,CC[C@@H]1Cc2cc(O)ccc2C2=C1c1ccc(O)cc1C[C@H]2CC,102% (active)
20,COc1ccc(C#Cc2c(-c3ccc(OC)cc3)oc3ccc(-c4ccc5c(c4)OCO5)cc23)cc1,-6.59% (inactive)
21,Cc1c(Cl)c([N+](=O)[O-])nn1CCCC(=O)Nc1cc(Cl)ccc1Cl,-11.4% (inactive)
22,O=C(c1cnccn1)N1CCN(S(=O)(=O)c2cccc(Cl)c2)CC1,-17.3% (inactive)
23,CCCC(=O)Nc1nc2ccc(NC(=O)c3c(F)c(F)c(OC)c(F)c3F)cc2s1,92% (active)

row,SMILES,inhibition
1,Cc1cccc(N(CC(=O)N=Nc2c(O)[nH]c3ccccc23)S(C)(=O)=O)c1C,-17.4% (inactive)
2,CCn1nnc2cc(C(=O)Nc3ccc(C(=O)OC(C)C)cc3)ccc21,-0.631% (inactive)
3,COc1cccc(/C=C2\C=C(c3ccc(C)cc3)OC2=O)c1OC(C)=O,-0.631% (inactive)
4,Cc1ccc(NNC(=O)c2c(F)cccc2Cl)cc1Cl,-4.9% (inactive)
5,COc1cc(OC)c(C(=O)NNC(=O)c2ccccc2-n2cccc2)cc1OC,17.7% (inactive)
6,COc1cc2c(-c3ccc4c(c3)OCO4)c(-c3ccsc3)oc(=O)c2cc1OC,8.35% (inactive)
7,COc1ccc(C2CC(c3cccs3)=NN2c2ccccc2)cc1 (stereo not given),4.92% (inactive)
8,O=C(CC1NCCc2ccccc21)Nc1cccc(Cl)c1 (stereo not given),7.22% (inactive)
9,CCCCC(=O)Nc1ccc(C(=O)Nc2cc(C(F)(F)F)ccc2Cl)cc1,5.17% (inactive)
10,COc1ccccc1C(=O)NCC(=O)OCC(=O)NNC(=O)c1ccc(Br)cc1,-1.35% (inactive)
11,O=C(O)c1ccc(Cn2c(=S)[nH]c3cc(Cl)ccc3c2=O)cc1,-3.92% (inactive)
12,COc1ccccc1NC(=O)/C=C/C(=O)O,0.627% (inactive)
13,CC(C)(C)OC(=O)C[C@@H]1C/C=C\C[C@@H](CC(=O)NCCO)C(=O)N[C@H](Cc2c[nH]c3ccccc23)COC1=O,-11.3% (inactive)
14,CC(C)CC1(C)NC(=O)N(CC(=O)Nc2ccc3c(c2)OCCO3)C1=O (stereo not given),-19% (inactive)
15,Cc1ccc(C)c(S(=O)(=O)N2CCN(c3ncnc4sccc34)CC2)c1,101% (active)
16,COc1ccc(C(=O)OCC(=O)c2cc(C)n(CC3CCCO3)c2C)cc1[N+](=O)[O-] (stereo not given),37.8% (inactive)
17,COc1ccc(NC(=O)COC(=O)c2ccc(NS(=O)(=O)/C=C/c3ccccc3)cc2)cc1,-2.32% (inactive)
18,COc1cc(OC)cc(-c2nnc(N(C)C(=O)c3ccncc3)s2)c1,-13.2% (inactive)
19,CCN(CC)S(=O)(=O)c1ccc(N2CCCC2)c(NC(=O)c2ccc([N+](=O)[O-])o2)c1,27.4% (inactive)
20,CC(=O)CCC(=O)c1ccc2ccccc2c1,-3.91% (inactive)
21,Cc1ccc(C)c(NC(=S)NNC(=S)Nc2ccc(C(C)C)cc2)c1,102% (active)
